“And” between values parts separate entries of the source, which are not always exact repeats. Equal entries are not always repeated. Inconclusive results are not listed. The source holds several records for some structures; these can differ, active in one and inactive in another. The source made the active and inactive calls. How the source made its calls, unless noted: active means hit-call score of the fitted dose curve at least 0.9, where 1 is the maximum; inactive means score below 0.9.

The first assay can be described thus: CCTE_Shafer_MEA_acute_LDH: CCTE's Lactate Dehydrogenase Assay for Cytotoxicity in the Neural Acute Assay, Shafer Lab (AID 2284086; active means hit-call score of the fitted dose curve at least 0.9, where 1 is the maximum;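 further: active means LDH release rises above DMSO vehicle level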).
Conditions: not given
A digest of the protocol: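 Medium from rat cortical neuron MEA cultures sampled right after the 40 min compound-exposure recording; released LDH measured by absorbance at 490 nm. Analyzed as signal gain relative to DMSO.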
Take `COC(=O)N(OC)c1ccccc1COc1ccn(-c2ccc(Cl)cc2)n1`: the outcome was inactive. Take `CC(C)Oc1cc(-n2nc(C(C)(C)C)oc2=O)c(Cl)cc1Cl`: the call was inactive. With `CCCC1COC(Cn2cncn2)(c2ccc(Cl)cc2Cl)O1` (stereo not drawn), the call was inactive.

On to `CS/C(C)=N/OC(=O)N(C)SN(C)C(=O)O/N=C(\C)SC`, for which the call was inactive. Still for that read-out and setting: then `O=C(O)c1nc(Cl)ccc1Cl`, with “inactive”; and `CC(C)(C)c1ccc(CSc2cnn(C(C)(C)C)c(=O)c2Cl)cc1`, with “inactive”; and `N#Cc1nn(-c2c(Cl)cc(C(F)(F)F)cc2Cl)c(N)c1S(=O)C(F)(F)F` (stereo not drawn), with “inactive”. Still for that read-out and setting: in the case of `Fc1ccc(Oc2ccnc3cc(Cl)cc(Cl)c23)cc1` it was “inactive”; in that of `Cc1ccc(-c2c(Cl)nc(C#N)n2S(=O)(=O)N(C)C)cc1`, “inactive”. Still for that read-out and setting: then `CC(Oc1ccc(Cl)cc1Cl)C(=O)O` (stereo not drawn), with “inactive”. Turning to `C=CCC1=C(C)[C@@H](OC(=O)[C@@H]2[C@@H](C=C(C)C)C2(C)C)CC1=O`, the outcome was inactive. The same measure, in the same setting: then `COC(=O)C(C)Oc1ccc(Oc2ccc(Cl)cc2Cl)cc1` (stereo not drawn), with “inactive”; and `C=CCC1=C(C)C(OC(=O)C2C(C=C(C)C)C2(C)C)CC1=O` (stereo not drawn), with “inactive”. Still for that read-out and setting: then `CC1COC(Cn2cncn2)(c2ccc(Oc3ccc(Cl)cc3)cc2Cl)O1` (stereo not drawn), with “inactive”; and `COP(N)(=O)SC` (stereo not drawn), with “inactive”; and `CO/C=C(/C(=O)OC)c1ccccc1Oc1cc(Oc2ccccc2C#N)ncn1`, with “inactive”. Same read-out and setting: in the case of `COP(=S)(OC)Oc1nc(Cl)c(Cl)cc1Cl` it was “inactive”; in that of `CCCN(CCC)c1c([N+](=O)[O-])cc(S(N)(=O)=O)cc1[N+](=O)[O-]`, “inactive”. Regarding `CCCCNC(=O)OCC#CI`, the call was inactive. For `N#CC(CCc1ccc(Cl)cc1)(Cn1cncn1)c1ccccc1` (stereo not drawn), the outcome was inactive. In the case of `C#CCOS(=O)OC1CCCCC1Oc1ccc(C(C)(C)C)cc1` (stereo not drawn), the compound was called inactive. Still for that read-out and setting: in the case of `CCOP(=S)(OCC)SCn1c(=O)oc2cc(Cl)ccc21` it was “inactive”.

A further assay is described as follows: CCTE_Shafer_MEA_dev_correlation_coefficient_mean: CCTE's Neural Network Formation Assay for Mean Correlation Coefficient, Shafer Lab (AID 2284093).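 On AC50: well mean pairwise spike train correlation integrated as AUC over recording days 5 to 12; potency fitted for loss of correlation relative to DMSO vehicle wells.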
Conditions: not given
The gist of the method:
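Read-out: well-mean correlation coefficient of spike trains between electrode pairs, collapsed over four recording days as trapezoidal area-under-the-curve. Developing rat cortical neuron networks grown on MEAs received test chemical continuously from plating.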
With `CCCCC(CC)COC(=O)c1ccccc1C(=O)OCC(CC)CCCC` (stereo not drawn), the AC50 is 5.5 µM (active) and 7.56 µM (active); the result was inactive. As for `COC(=O)N(OC)c1ccccc1COc1ccn(-c2ccc(Cl)cc2)n1`, the AC50 is 161 nM (active) and 10.2 nM (active). As to `Cc1c(F)c(F)c(COC(=O)C2C(/C=C(\Cl)C(F)(F)F)C2(C)C)c(F)c1F` (stereo not drawn), the AC50 was 0.61 µM (active).

On to `CC(C)(C)c1ccc(CSc2cnn(C(C)(C)C)c(=O)c2Cl)cc1`, for which the half-maximal activity concentration (AC50) was 0.00177 µM (active). As to `N#Cc1nn(-c2c(Cl)cc(C(F)(F)F)cc2Cl)c(N)c1S(=O)C(F)(F)F` (stereo not drawn), the call was inactive. For `Cc1ccc(-c2c(Cl)nc(C#N)n2S(=O)(=O)N(C)C)cc1`, the AC50 is 27.9 µM (active). Consider `CCCCOC(=O)c1ccccc1C(=O)OCCCC`, for which the call was inactive. For the compound `CN(C)C(=S)SSC(=S)N(C)C`, the AC50 was 0.00907 µM (active). With `CNC(=O)ON=CC(C)(C)SC`, the compound was classed as inactive. `C=CCC1=C(C)C(OC(=O)C2C(C=C(C)C)C2(C)C)CC1=O` (stereo not drawn): the AC50 was 4.1 µM (active) and the result was inactive. On to `COP(N)(=O)SC` (stereo not drawn), for which the compound was classed as inactive. The same measure, in the same setting: in the case of `CCNc1nc(Cl)nc(NC(C)C)n1` it was “inactive”. On to `CCOc1cc(Oc2ccc(C(F)(F)F)cc2Cl)ccc1[N+](=O)[O-]`, for which the AC50 was 6.5 µM (active). On the same count and under the same terms, then `COc1ccc(C(c2ccc(OC)cc2)C(Cl)(Cl)Cl)cc1`, with 2.95 µM (active). Same read-out and setting: in the case of `CO/C=C(/C(=O)OC)c1ccccc1Oc1cc(Oc2ccccc2C#N)ncn1` it was 1.57 µM (active) and 574 nM (active). On to `COP(=S)(OC)Oc1nc(Cl)c(Cl)cc1Cl`, for which the outcome was inactive. Regarding `CCCCNC(=O)OCC#CI`, the AC50 was 3.8 µM (active) and 1.05 µM (active). The same measure, in the same setting: then `CCCCNC(=O)n1c(NC(=O)OC)nc2ccccc21`, with 15 µM (active); and `C=CC1(C)OC(=O)N(c2cc(Cl)cc(Cl)c2)C1=O` (stereo not drawn), with 50 µM (active).

Regarding `CCOC(=O)CC(SP(=S)(OC)OC)C(=O)OCC` (stereo not drawn), the AC50 is 12.7 µM (active) and 22.6 µM (active).

The next assay in a line: UKN2_HCS_IMR90_neural_migration: University of Konstanz (UKN) Leist Lab Neural Crest Cell Migration Assay in human induced IMR90 Pluripotent Stem Cells (UKN2) (AID 2284204). The note with it: actives raise or lower the signal. A digest of the protocol:
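iPSC-derived IMR90 neural crest cells seeded around stoppers on PLO/laminin/fibronectin; migration started in N2-S medium with EGF/FGF, compounds added after 24 h for 24 h. Migration into cell-free area imaged after calcein-AM/Hoechst staining; bidirectional fit versus DMSO.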
For the compound `CCCCC(CC)COC(=O)c1ccccc1C(=O)OCC(CC)CCCC` (stereo not drawn), the result was inactive. Take `COC(=O)N(OC)c1ccccc1COc1ccn(-c2ccc(Cl)cc2)n1`: the AC50 is 29.2 µM (active). Take `CC(C)(C)c1ccc(CSc2cnn(C(C)(C)C)c(=O)c2Cl)cc1`: the call was inactive.

Regarding `N#Cc1nn(-c2c(Cl)cc(C(F)(F)F)cc2Cl)c(N)c1S(=O)C(F)(F)F` (stereo not drawn), the half-maximal activity concentration (AC50) is 21.3 µM (active).

Turning to `Cc1ccc(-c2c(Cl)nc(C#N)n2S(=O)(=O)N(C)C)cc1`, the compound was classed as inactive. Still for that read-out and setting: then `CCCCOC(=O)c1ccccc1C(=O)OCCCC`, with “inactive”.

With `CN(C)C(=S)SSC(=S)N(C)C`, the AC50 is 1.72 µM (active). For the compound `CCOc1cc(Oc2ccc(C(F)(F)F)cc2Cl)ccc1[N+](=O)[O-]`, the outcome was inactive. Still for that read-out and setting: in the case of `CO/C=C(/C(=O)OC)c1ccccc1Oc1cc(Oc2ccccc2C#N)ncn1` it was “inactive”. In the case of `CCCCNC(=O)n1c(NC(=O)OC)nc2ccccc21`, the AC50 was 10 µM (active). For `C=CC1(C)OC(=O)N(c2cc(Cl)cc(Cl)c2)C1=O` (stereo not drawn), the outcome was inactive.

Another assay can be described thus: UKN4_HCS_LUHMES_neurite_outgrowth: University of Konstanz (UKN) Leist Lab Neurite Outgrowth Assay in human LUHMES cells (UKN4) (AID 2284206). The note with it: actives raise or lower the signal. A digest of the protocol: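 Human LUHMES neuronal precursors, differentiated 2 days then replated without cAMP and GDNF, exposed to compounds for 24 h. Neurite area imaged by high-content microscopy after calcein-AM live staining; Hoechst H-33342 for viability; bidirectional fit versus DMSO.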
Consider `N#Cc1nn(-c2c(Cl)cc(C(F)(F)F)cc2Cl)c(N)c1S(=O)C(F)(F)F` (stereo not drawn), for which the AC50 is 16.1 µM (active). `C=CCC1=C(C)C(OC(=O)C2C(C=C(C)C)C2(C)C)CC1=O` (stereo not drawn): the AC50 was 9.08 µM (active). On the same count and under the same terms, then `CCCCNC(=O)n1c(NC(=O)OC)nc2ccccc21`, with 7.73 µM (active).

(Values after PubChem BioAssay (EPA / NIEHS).)
